Experimental findings from PubChem BioAssay (NCI) are described below.

Several values for one entry are separate records, joined by “and”; a condition that tells them apart may be missing. Identical values can stand only once. This is part of a sample that, as a whole, favours compounds with a hit. Of some 83,000 tested, about 20% had one in any assay.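 Cell lines were cultured in 96-well plates, exposed to a single compound concentration, and assessed for percent growth 48 hours later.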 Values without a mark were called inactive. Activity calls are given as the source filed them. The calls were made as follows: active = growth percent below 10; inactive = the rest.

The test system of this experiment is MDA-MB-468 breast. The experiment is described as follows: NCI-60 one-dose screen, 48 h (100 = growth as untreated, 0 = no growth, -100 = all killed). The note with it: 10 µM unless noted.
Regarding `CCN(CC)CCCC(C)Nc1ccnc2cc(Oc3ccccc3)ccc12` (stereo not given), the growth was 31.5% and 70.2%.
In the case of `CC(C)C(=O)Nc1ccc([N+](=O)[O-])c(C(F)(F)F)c1`, the growth was 61.7%.
As for `C[C@H](NC(=O)[C@@H](C)N)[C@H](Oc1ccc2c(cnn2-c2ccc(F)cc2)c1)c1ccc2c(c1)OCCO2`, the figure is 37.7%; as for `COc1cc(-c2nc3occn3c2-c2ccnc(NCCCNS(=O)(=O)c3ccc(O)cc3)n2)ccc1F`, 91.4%.
With `COc1ccc(C[C@H](N)C(=O)N[C@@H]2[C@@H](CO)OC(n3cnc4c(N(C)C)ncnc43)[C@@H]2O)cc1` (stereo not given in full), the growth was -70.8% (active).
With `C=C(C)C1CC(O)C2(C)CCCC3C2C1CC(C)C3(C)CC/C(C)=C/C(O)C1CCC(=O)c2c(OC)cc(OC)cc21` (stereo not given) the figure was 0.0686% (active); with `CCN(CC)CCCC(C)Nc1ccnc2ccc(Oc3ccccc3)cc12` (stereo not given), 54.7%.
For `Cc1ccc2oc(=O)cc(/C(=C3/C=CC=N3)c3ccc[nH]3)c2c1`, the growth is 3.2% (active).
`COc1ccc(-c2nn(C(=O)NCCN(C)C)cc2-c2ccncc2)cc1Cl`: the growth was 4.11% (active).
With `COC(=O)[C@H]1CCCN1C(=O)C1CCCN1C(=O)[C@@H](Cc1ccccc1)NC(=S)Nc1cc(C(F)(F)F)cc(C(F)(F)F)c1` (stereo not given in full) the figure was 100% and 58.2%; with `OC(c1cc2cc(Br)ccc2c2cc(Br)ccc12)C1CCCCN1` (stereo not given), -83.1% (active).
With `COc1ccc(/C(C)=C(\c2ccc(Cl)cc2)c2ccc(OCCN3CCCC3)cc2)cc1` the figure was 57.8%; with `CC(C)C(=O)Nc1ccc(-c2nc(-c3cccc(OCCN4CCOCC4)c3)c(-c3ccnc(Br)c3)[nH]2)cc1`, 23.2%.
As for `COc1ccc(/C=C/c2nc(-c3n[nH]c(=O)n3-c3ccccc3)c3ccccc3n2)cc1`, the figure is 100%; as for `Cn1ccnc1C(=O)/C=C/c1ccc(C(=O)Nc2ccc(NC(=O)CCNC(=O)c3csc(Br)n3)cc2)cc1`, 48.4%.
Regarding `CCc1ccc(Nc2ncnc3c2cnn3-c2cccc(Br)c2)cc1`, the growth is 91%.
As for `O=C1CCC(=O)N1CC1CC2CCC1C2` (stereo not given), the figure is 104% and 90.6%; as for `O=S(=O)(Nc1cc(Cl)c(F)c(Cl)c1)c1ccc(-c2cnc(C3CC3)o2)cc1`, 13.5%; as for `COc1cc(Nc2ncccc2NC(=O)c2cn(Cc3cccc(Oc4ccccc4)c3)nn2)cc(OC)c1`, 65.9%.
With `Cc1ccc(-n2nnnc2N)c(C)c1` the figure was 115%; with `C(=N\Nc1ncnc2sc3c(c12)CCNC3)/c1cccc2ccccc12`, 72.1%.
With `CC(C)c1ccc(Cn2ccc3c4c(N)nc(NC5CC5)nc4ccc32)cc1` the figure was -76% (active); with `COc1cc(/C=C(\C#N)C(=O)c2ccccc2)ccc1OCc1ccccc1`, 96.4%.
On to `O=C1/C(=C/c2cccc(O)c2)COc2ccc(O)cc21`, for which the growth was 52.8%.
As for `Cc1ccc[n+](CC(=O)c2cccc3ccccc23)c1`, the figure is 80.2%.
With `CCCCCCCCCCCCCCCC1=NC(C)(C)CN1C(C)C` the figure was -58.8% (active).
With `COc1cc(/C=N/NC(=O)c2cnn3c2NC(c2ccccc2)C3)ccc1OC1CCCC1` (stereo not given) the figure was 23.3%.
With `O=C1OC(=O)C2C1CC=CC2c1ccccc1` (stereo not given), the growth is 93.3%.
As for `CCCCCCCCc1cc[n+](CC(=O)c2ccc(Br)cc2)cc1`, the growth was -87% (active).
Regarding `COC(=O)C(C)[C@H]1CC[C@@H]2[C@]1(C)CC=C1[C@]23C=C[C@]2(C[C@@H](OC(C)=O)CC[C@]12C)C(C(=O)OC)C3C(=O)OC` (stereo not given in full), the growth is 94.1%.
With `COc1cccc(-c2nn(-c3ccccc3)cc2-c2ccnc(NCCNS(=O)(=O)c3cccc(F)c3)c2)c1` the figure was 15.8%.
With `COc1ccc(NS(=O)(=O)N2CCCCC2)cc1` the figure was 105%.
As for `Nc1c2c(nc3ccc(Cl)cc13)CC(c1ccc(O)cc1)CC2=O` (stereo not given), the figure is 18%.
On to `COCc1cc2c(cc1Br)OCO2`, for which the growth is 110%.
Take `COC(=O)CCCNc1c(-c2c(O)c(O)cc3c(O)c(-c4c(C)cc5c(-c6nc7ccccn7c6NCCCC(=O)OC)c(O)c(O)cc5c4O)c(C)cc23)nc2ccccn12`: the growth was 26.9%.
Take `CC[C@]12CC(C(=O)OC)=C3Nc4ccccc4[C@@]34CCN(C14)[C@@H]1c3cc4c(cc3O[C@@H]1[C@H]2O)NC1=C(C(=O)OC)C[C@@]2(CC)C3N(CC[C@@]143)C[C@H]1O[C@H]12` (stereo not given in full): the growth was -35.7% (active).
With `Cc1cc(N2CCOCC2)nc(N(CCCNc2ccnc3cc(Cl)ccc23)Cc2ccc3c(c2)OCO3)n1` the figure was -63.6% (active); with `Fc1c[c-]c(-c2ccccn2)c(F)c1.[CH3-].[Pt+2].c1ccc(P(C[PH+](c2ccccc2)c2ccccc2)c2ccccc2)cc1`, -38.3% (active).
With `COc1cc(/C=C/C(=O)c2c(-c3ccc(F)cc3)nc3sc(C)nn23)cc(OC)c1OC` the figure was 23.9%; with `CN(C)c1ccc(/C=C(\C#N)c2ccccc2)cc1`, 4.19% (active) and -2.35% (active) and 4.76% (active).
